# Laboratory results taken from PubChem BioAssay AID1347430 (National Center for Advancing Translational Sciences (NCATS), 2020).
# Values joined by “and” are separate entries in the source; they are usually repeats but may differ in a detail not shown here. Equal entries are not always repeated. In all, about 91,000 compounds went through this assay and about 130 (0.14%) were called active. Not shown: some 3% with an inconclusive outcome. The call rests on the fitted dose curve; in most records, active means well fitted inhibition curve with a large enough effect; inconclusive means small, poorly fitted or top-dose-only effect; inactive means flat fitted curve, though single readings scatter. The sample as a whole holds a higher share of actives than the screen did. Where a structure was tested more than once in an assay, its records may differ in their call.
# Test system: Uracil-DNA glycosylase
# Test: Primary qHTS assay for inhibitors of Activation Induced Cytidine Deaminase (AID): UDG Counterscreen signal; further: nearly all actives have a fitted effect of over 65% in size
# Conditions: FRET deamination/UDG coupled assay, UDG read, 4 h; series mostly up to 115 µM; activity change, negative = inhibition: at the top concentration
# From the text: Assay Provider (PI) Patricia Gearhart Ph.D.
# National Institute on Aging
# National Institute of Health (NIH), Bethesda, MD
# Assay Provider (PI) Rahul Kohli Ph.D.
# Perelman School of Medicine
# University of Pennsylvania, Philadelphia, PA
# Activation-Induced Deaminase (AID) is a cytosine deaminase which converts cytosine into uracil within stretches of ssDNA. The presence of uracil in DNA initiates a cascade of mutagenic DNA repair to introduce point mutations and DNA double strand breaks. Specific targeting of AID to the immunoglobulin heavy chain loci (Igh) promotes mutagenesis in the antibody variable region for somatic hypermutation (SHM) or switch regions leading to class switch recombination (CSR). However, AID also plays a role in accumulating unnecessary mutations across the genome. Mis-targeting of AID results in the initiation of tumor development and leads to greater drug resistance among cancer cells when continually expressed. To identify an AID inhibitor, a small molecule library will be screened in collaboration with NCATS core facility at NIH. To confirm biological function, inhibitors will be examined in an in vitro murine B-cell activation assay and subsequent secondary validation screens. Top molecules will be further screened to identify inhibitory efficacy against a wild type primary splenocytes assay. Using these approaches, we hope to identify a small molecule with great efficacy and low toxicity for use as a molecular probe to further characterize AID's intricacies, or even as a therapeutic.
# A FRET based analysis of cytosine deamination, was developed to identify potential inhibitors of AID catalytic activity. This screen has two signal output, Read 1 evaluates the AID inhibition response. The second readout (Read 2) evaluates UDG response and is uses as a counterscreen to exclude false positive inhibitors. Inhibition in AID and inactivity in the UDG signal is the desired outcome for this assay.
# SEQUENCE No. (e.g., 1, 2, 3, etc.); […] (e.g., Cells, Incubation, Reagent, etc.); VALUE; DESCRIPTION
# 1a; Reagent; 3 uL; [4/3x] 1 uM AID/2.67 U/mL UDG
# 1b; Reagent; 3 uL; 2 U/mL UDG
# 1c; Reagent; 3 uL; 1 uM AID
# 2a; Compound; 46 nL; Follow-up plates (0.64 uM - 10 mM)
# 2b; Control; 46 nL; ATA ([…] - 10 mM)
# 3; Time; 10 min; incubation at room temperature
# 5; Time; 4 hr; incubation at room temperature
# 6; Reagent; 4 uL; [2x] 250 mM NaOH
# 7; Time; 15 sec; centrifuge at 1000 rpm
# 8; Time; 30 min; incubation at room temperature
# 9a; Detection; fluorescence (Read 1: AID); EnVision (PerkinElmer) plate reader, 540 excitation and 590 emission filters
# 9b; Detection; fluorescence (Read 2: UDG); EnVision (PerkinElmer) plate reader, 560 excitation and 665 emission filters
# NOTES (numbers refer to sequence above)
# 1a; Reagents were dispensed in a medium-binding black solid-bottom Greiner plates (789176F) using a BioRptr liquid dispenser. Dispense 3 uL of [4/3x] 1 uM AID (provided by Kohli lab) and [4/3x] 2 U/mL UDG (NEB M0280L) into columns 1, 2, 5 to 48.
# 1b; Dispense 3 uL of [4/3x] 2 U/mL UDG into column 3.
# 1c; Dispense 3 uL of [4/3x] 1 uM AID into column 4.
# 2a; Compound (7-points [uM] (0.64; 3.2; 16; 80; 400; 2,000; 10,000; 20,000) double pin-transferred (Dip Factor = 2) using the Kalypsys (Wako USA) pintool equipped with a 1536 pinhead for a final concentration range of 7.32 nM - 114 uM.
# 2b; 10 mM Aurintricarboxylic Acid (Sigma A1895) (ATA, 8-point, n = 2, 1:2.5 dilution in column 2) double pin-transferred (Dip Factor = 2) using the Kalypsys (Wako USA) pintool equipped with a 1536 pinhead for a [final] range of 186 nM - 114 uM.
# 3; Room temperature incubation.
# 4; Dispense 1 uL of substrate mixture from the Kohli lab [4x] […] DJC20 and [4x] 250 nM DJC23 into columns 1 to 48 .
# 5; Room temperature incubation.
# 6; Dispense 4 uL of substrate mixture [2x] 250 mM NaOH into columns 1 to 48.
# 7; Centrifugation step to remove bubbles.
# 8; Room temperature incubation
# 9a; Fluorescence signal (column label AID) was read using the EnVision plate reader. […]
# On the % scale 0 is the no-effect control and ±100 the full control effect; potency means the concentration at half of the fitted maximal effect.
SMILES,"activity change, negative = inhibition",Potency
CCCC(=O)Nc1ccccc1N1CCN(Cc2nc3ccccc3n2C)CC1,-1.83% (inactive),–
CC(C)(C)C(=O)NCC(=O)O,-1.68% (inactive),–
CC(=O)Nc1ccc(NC(=O)Nc2ccccc2Cl)cc1,-8.72% (inactive),–
COC(=O)Cn1cnc2c(sc3nc(C4CCCCC4)c4c(c32)CCC4)c1=O,2.71% (inactive),–
CCc1c(C)sc(NC(=O)c2cccc3ccccc23)c1C#N,-6.9% (inactive),–
O=C1/C(=C/c2cccc(Br)c2)CCc2ccccc21,-7.11% (inactive),–
O=C(CCn1ccc2ccccc21)N1CCN(S(=O)(=O)c2ccccc2)CC1,-11.7% (inactive),–
COCC(=O)N(Cc1cccs1)C1CC1,-5.11% (inactive),–
Fc1cccc(CSc2nnc(-c3ccccc3F)n2C2CC2)c1,0.268% (inactive),–
COC(=O)CNC(=O)/C(C)=C/c1ccccc1,-1.2% (inactive),–
O=C(NC1CCCC1)C1CC=CCC1c1nc2ccccc2s1 (centres undefined),-7.21% (inactive),–
Cc1cccc(N(CCC(N)=O)C(=O)c2ccc(C#N)cc2)c1,-1.04% (inactive),–
O=C1C(O)=C(c2ccccc2)C(c2ccccc2)N1Cc1ccccn1 (centres undefined),-8.73% (inactive),–
O=C(OCC(=O)c1cccs1)c1cccc(O)c1,12.3% (inactive),–
O=C(c1ccc2c(c1)N(Cc1ccccc1)C(=O)c1ccccc1S2=O)N1CCC2(CC1)OCCO2 (centres undefined),1.58% (inactive),–
O=C(CCc1cccs1)NCC1CC1,-9.5% (inactive),–
CC1CCC(NC(=O)/C=C/c2ccc(C(=O)NC3CC3)cc2)CC1 (centres undefined),-3.82% (inactive),–
CCCCc1cnc2c(c1SCC(=O)NCC1CCCO1)c(=O)n(C)c(=O)n2C (centres undefined),-5.8% (inactive),–
COc1ccc(-c2nc3ccccc3o2)cc1NC(=O)c1ccc(Cl)cc1,5.28% (inactive),–
CC(Oc1ccc(/C=C(/C#N)c2nc3ccccc3[nH]2)cc1)C(=O)O (centres undefined),-8.6% (inactive),–

SMILES,"activity change, negative = inhibition",Potency
Cc1[nH]c2ccccc2c1C(=O)C(C)Sc1nnnn1C1CCCC1 (centres undefined),-0.262% (inactive),–
CSc1ccc(Cl)c(C(=O)Nc2ccc(F)c(F)c2)c1,1.41% (inactive),–
Cc1ccc(C(=O)N2CCCc3cc(C(=O)NCCC(C)C)ccc32)cc1,1.89% (inactive),–
Cc1ccc(-n2ncc3c(NCCCn4ccnc4)ncnc32)cc1Cl,-13.3% (inactive),–
CN(C)c1ccc(NC(=O)CCC2CCCC2)cc1,-8.67% (inactive),–
COc1ccc(CNC(=S)NCC(C)N2CCCCC2C)cc1 (centres undefined),1.69% (inactive),–
Cc1[nH]c2ccccc2c1/C=N/c1sc2c(c1C#N)CCC(C)C2 (centres undefined),3.48% (inactive),–
Cc1cc(C(=O)O)cc(S(=O)(=O)Nc2ccc(Cl)c3cccnc23)c1C,2.05% (inactive),–
O=C(C1=COCCO1)N1CCN(c2ccccc2)CC1,-24.2% (inactive),–
Cc1ccc(-n2c(SCC(=O)Nc3cccc(F)c3)nc3c(=O)[nH]cnc32)cc1,3.06% (inactive),–
CCOC(=O)c1cc(-c2ccc(S(=O)(=O)N3CCN(c4cc(Cl)ccc4C)CC3)s2)on1,-3.8% (inactive),–
O=C(COC(=O)Cc1n[nH]c(=O)c2ccccc12)NCC1CCCO1 (centres undefined),-1.41% (inactive),–
CCN(CC)C(=O)CNC(=O)c1cc2ccccc2c(OC)n1,-7.51% (inactive),–
C=CCn1c(SC(C)C(=O)OC)nc2c1c(=O)[nH]c(=O)n2C (centres undefined),-1.33% (inactive),–
CN(Cc1ccc(C(C)(C)C)cc1)C(=O)C1CCN(C(=O)/C=C/c2ccccc2)CC1,1.65% (inactive),–
O=C(NCc1cccc(OC(F)F)c1)c1ccccc1-n1cnnn1,0.583% (inactive),–
CCN1CCC(CNC(=O)c2cc(C)nc3cc(F)ccc23)CC1,-2.03% (inactive),–
COc1ccccc1NC(=O)CSc1nc2c(=O)[nH]cnc2n1-c1ccccc1,-13.3% (inactive),–
Clc1cccc(-n2ncc3c(NCCc4ccccc4)ncnc32)c1,–,inactive and 89.1 µM (active)
O=C(COC(=O)c1cnc2ccccc2n1)NC12CC3CC(CC(C3)C1)C2,7.71% (inactive),–

SMILES,"activity change, negative = inhibition",Potency
C/C(=N/Nc1ccnc2cc(Cl)ccc12)c1cccc(N)c1,-26.9% (inactive),–
COc1ccc(COC(=O)C2CCN(S(=O)(=O)c3c(Cl)cccc3Cl)CC2)cc1F,3.16% (inactive),–
CCC(C)Nc1oc(-c2ccc(COc3ccc(Cl)cc3)o2)nc1C#N (centres undefined),-4.75% (inactive),–
CCN(CC)S(=O)(=O)c1ccc([N+](=O)[O-])cc1,-6.65% (inactive),–
Cc1cn2c(=O)cc(COC(=O)COc3ccccc3)nc2s1,3.76% (inactive),–
Cc1cccc(C(=O)Nc2ccc3nsnc3c2)c1,-2.27% (inactive),–
Cc1ccc2cccc(NC(=O)c3ccccc3C)c2n1,-2.94% (inactive),–
CCCCCCCc1ccc(-c2ccc(OC)cc2)nc1,9.76% (inactive),–
Cc1ccc(NC(=O)c2ccc(Cl)cc2N2CCCC2=O)cc1,1.04% (inactive),–
CC(C)Cc1nc(NCc2ccncc2)c(C#N)c2c1CCCC2,4.28% (inactive),–
CC(=O)c1c(C)[nH]c(C(=O)OCC(=O)Nc2ccc(Br)c(C)c2)c1C,6.68% (inactive),–
COc1ccc(C(=O)/C(C#N)=C\c2ccccc2OC(F)F)cc1,-11.4% (inactive),–
CCCC/C=N/NC(=O)CCCCCCCCCCC,-3.8% (inactive),–
C/C(=N\NC(=O)C1CC1c1ccccc1)c1ccc(C)c(C)c1 (centres undefined),4.65% (inactive),–
COCCNC(=O)CS(=O)Cc1nc(-c2ccc(C)cc2)oc1C (centres undefined),10.9% (inactive),–
COc1cc(Br)cc2cc(-c3nc(-c4nonc4N)no3)c(=O)oc12,-7.39% (inactive),–
CC(C)COC(=O)c1nn(Cc2ccccc2)c(=O)c2ccccc12,4.07% (inactive),–
O=C(O)c1ccc(Nc2nc(-c3ccc4ccccc4c3)cs2)cc1O,17.7% (inactive),–
CCc1ccccc1N(C)C(=O)C1CCCN(c2ncnc3onc(-c4ccc(F)cc4)c23)C1 (centres undefined),-1.14% (inactive),–
